Records with an inconclusive call do not appear. Active and inactive are the calls of the source. The limit is not given here; nearly all actives have AC50 up to about 26 µM.
Assay: viability loss in pontine glioma line – cell-based, SU-DIPG-XXV, MIPE5.0, CellTiter-Glo, qHTS, dose response (AID 1347065);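 also: cells exposed to compound for 48 hours before ATP readout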
Settings: CellTiter-Glo ATP luminescence

Row | SMILES | AC50 | outcome
1 | O=C(NOCCO)c1cc(CN2OCCCC2=O)c(F)c(F)c1Nc1ccc(I)cc1F | 0.417 µM (active) | –
2 | CC(C)NC(=O)C1CCC(n2c(NC(=O)c3ccc(F)cc3)nc3ccc(CN4CCC(C(C)(C)O)CC4)cc32)CC1 (centres undefined) | 6.45 µM (active) | –
3 | COc1cccc2c1c(O)c(C(=O)N(C)c1ccc(C(F)(F)F)cc1)c(=O)n2C | – | inactive
4 | COCCNCc1ccc(-c2cc3nccc(Oc4ccc(NC(=O)C5(C(=O)Nc6ccc(F)cc6)CC5)cc4F)c3s2)nc1 | 4.68 µM (active) | –
5 | CC1Oc2cc(cnc2N)-c2c(nn(C)c2C#N)CN(C)C(=O)c2ccc(F)cc21 (centres undefined) | 7.42 µM (active) | –
6 | CCc1cc(C(N)=O)ccc1-n1nc(C(C)C)c2c(-n3cnc(-c4cnn(C)c4)c3)ccnc21 | 1.86 µM (active) | –
7 | NS(=O)(=O)Oc1ccc2c3c(c(=O)oc2c1)CCCCC3 | – | inactive
8 | CC1=C(c2ccc(O)cc2)[C@H](c2ccc(OCCN3CCCCC3)cc2)Oc2cc(O)ccc21 | 16.6 µM (active) | –
9 | NC(=O)c1cccc2c(NC(CN3CCC3)c3ccc(Cl)c(C(F)(F)F)c3)ncnc12 (centres undefined) | 2.95 µM (active) | –
10 | CCN1C(=O)N2Cc3cc(OC)cc(OC)c3[C@@H](C)C=C2C12CCN(Cc1cc(C)cc(C)c1)CC2 | 14.8 µM (active) | –
11 | CCN1CCN(Cc2ccc(NC(=O)Nc3ccc(Oc4cc(NC)ncn4)cc3)cc2C(F)(F)F)CC1 | 10.5 µM (active) | –
12 | CCCCN(CCCC)C(=O)CN1C[C@H](c2ccc3c(c2)OCO3)[C@@H](C(=O)O)[C@@H]1c1ccc(OC)cc1 | – | inactive
13 | O=C(/C=C\n1cnc(-c2cc(C(F)(F)F)cc(C(F)(F)F)c2)n1)NNc1ccccn1 | 5.25 µM (active) | –
14 | CCN(CC)CCNC(=O)c1c(C)[nH]c(/C=C2/C(=O)Nc3ccc(-c4csc(-c5ccccc5)n4)cc32)c1C | 4.68 µM (active) | –
15 | C[C@@H]1CC(=O)Nc2cccc(-c3cnn(C(C)(C)C)c3)c2N1 | – | inactive
16 | Cc1c(CN2CCC(Nc3ncnc4sc(CC(F)(F)F)cc34)CC2)ccc2c1cc(C#N)n2Cc1cn[nH]c1 | 29.5 µM (active) | –
17 | CC(=O)c1cnc2ccc(-c3cc(Cl)c(O)c(Cl)c3)nc2c1NC1CCC(CN(C)C)CC1 (centres undefined) | 0.121 µM (active) | –
18 | O=c1sn(-c2cccc3ccccc23)c(=O)n1Cc1ccccc1 | 14.8 µM (active) | –
19 | Nc1ccc(/C=C/C(=O)NCc2cc3cc(-c4ccc(C(=O)N5CCC(F)(F)CC5)cc4)cc(-c4ccc(F)cc4)c3o2)cn1 | 0.742 µM (active) | –
20 | Cc1cn(CCN2CCN(c3ccccc3-c3cc(C#N)cc(C(=O)NCCCN4CCCC4)c3)CC2)c2ccccc12 | 7.42 µM (active) | –

Row | SMILES | AC50 | outcome
21 | CN(C)C1CCN(C(=O)c2ccc(NC(=O)Nc3ccc(-c4nc(N5CCOCC5)nc(N5CCOCC5)n4)cc3)cc2)CC1 | 0.295 µM (active) | –
22 | CCOC(=N)c1nc2ccc3ncnc(Nc4cc(F)c(F)cc4Cl)c3c2s1 | 11.8 µM (active) | –
23 | O=C(NOCCO)c1ccc2cncn2c1Nc1ccc(I)cc1F | 0.332 µM (active) | –
24 | Cn1nccc1Nc1nccc(-c2ccn([C@H](CO)c3ccc(Cl)c(F)c3)c(=O)c2)n1 | 18.6 µM (active) | –
25 | CCc1cc2c(c(OCC(F)(F)F)c(C(=O)NC3CCN(C(=O)CO)CC3)n2C)c(=O)n1CC(=O)c1ccccc1 | – | inactive
26 | O=C(NCc1ccc(S(=O)(=O)c2cccc(C(F)(F)F)c2)cc1)c1cnc2[nH]ncc2c1 | 0.0166 µM (active) | –
27 | C=C1C(=O)O[C@@H]2[C@H]3C(C)=CC[C@@]34O[C@@]4(C)CC[C@@H]12 | 9.34 µM (active) | –
28 | COc1cc(C(=O)O)ccc1NC(=O)[C@@H]1N[C@@H](CC(C)(C)C)[C@](C#N)(c2ccc(Cl)cc2F)[C@H]1c1cccc(Cl)c1F | 9.34 µM (active) | –
29 | CN1C/C=C/CCOc2cccc(c2)-c2ccnc(n2)Nc2cccc(c2)C1 | 0.0934 µM (active) | –
30 | Nc1nc2cc(-c3ccc4ncc(C(=O)N5CCOCC5)n4c3)ccc2o1 | 9.34 µM (active) | –
31 | CNS(=O)(=O)Nc1nccc(Cc2c(C)c3ccc(Oc4ncccn4)cc3oc2=O)c1F | 2.35 µM (active) | –
32 | COc1ccc(-c2cc(C(O)C3CCCCN3)c3ccccc3n2)cc1 (centres undefined) | 29.5 µM (active) | –
33 | Cc1ccc(NC(=O)c2ccc3c(c2)OCCO3)cc1NC(=O)c1ccc2nc(OCCN3CCCC3)ccc2c1 | 0.0645 µM (active) | –
34 | O=C(CCCc1ccc2cccnc2n1)NCc1cc(-c2ccc(F)c(C(F)(F)F)c2)no1 | – | inactive
35 | Cc1ccc(S(=O)(=O)Nc2cc(-c3ccc(C#N)s3)ccc2C)cc1 | 0.0332 µM (active) | –
36 | Nc1nc(N)c2nc(-c3cccc(Cl)c3)c(N)nc2n1 | 8.33 µM (active) | –
37 | O=c1cc(N2CCOCC2)oc2c(-c3ccc4c(c3)OCCO4)csc12 | 8.33 µM (active) | –
38 | COc1cc(OC)c(/C=C/S(=O)(=O)Cc2ccc(OC)c(OP(=O)(O)O)c2)c(OC)c1 | 0.0742 µM (active) | –
39 | Cc1cc(C(=O)Nc2cc(Nc3ccc4c(/C=C/c5ccccn5)n[nH]c4c3)ccc2F)n(C)n1 | 3.72 µM (active) | –

Source: PubChem BioAssay
